Assay outcomes (PubChem BioAssay)
Sfp PPTase inh – blocks B. subtilis Sfp PPTase activity. Q9F4F7. Biochemical Sfp PPTase activity, qHTS. Potency, µM, usual class: inhibitors. actives 3.5% (n = 310,000);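 also: the enzyme is Sfp with the accession as filed and its product quenches rhodamine fluorescence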
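Step 1, compound plus 15 nM Sfp-PPTase, 15 min, room temperature. Step 2, add rhodamine-CoA (5 uM) and BHQ-2-YbbR (12.5 uM). Step 3, read 525/598 nm fluorescence at 0 and 30 min.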
VDR inh – blocks the human vitamin D receptor; P11473; VDR-SRC2-3 peptide fluorescence polarization, 2 h; Potency, µM, actives largely listed as inhibitors; actives 0.93% (n = 400,000)
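Measured by FP: displacement of SRC2-3 coactivator peptide from VDR by library compounds, following a two-hour ambient incubation.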
TrxR1 substrate – is turned over as a substrate by rat TrxR1. O89049. purified TrxR1 substrate turnover, NADPH consumption readout. Potency, µM (titrated, usually from 114 µM). actives 0.01% (n = 390,000); also: nearly all actives have a fitted effect of over 50% in size
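Rat TrxR1, dispensed at 90 nM, was prereduced with 400 uM NADPH (final) for 5 min at ~22 deg C, then incubated with compound 15 min before 400 uM selenite. A first-read NADPH fluorescence drop versus no-compound background flagged substrates.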
PLK1 PBD inh – inhibitors of human PLK1 polo-box domain binding; P53350; Potency, µM, most hits filed as inhibitors; Plk1 PBD binding of FITC phosphopeptide, fluorescence polarization; actives 2.8% (n = 360,000); also: series mostly up to about 57 µM; nearly all actives have a fitted effect of over 65% in size
Target sequence (P53350 whole entry, looked up, the tested form may be a part): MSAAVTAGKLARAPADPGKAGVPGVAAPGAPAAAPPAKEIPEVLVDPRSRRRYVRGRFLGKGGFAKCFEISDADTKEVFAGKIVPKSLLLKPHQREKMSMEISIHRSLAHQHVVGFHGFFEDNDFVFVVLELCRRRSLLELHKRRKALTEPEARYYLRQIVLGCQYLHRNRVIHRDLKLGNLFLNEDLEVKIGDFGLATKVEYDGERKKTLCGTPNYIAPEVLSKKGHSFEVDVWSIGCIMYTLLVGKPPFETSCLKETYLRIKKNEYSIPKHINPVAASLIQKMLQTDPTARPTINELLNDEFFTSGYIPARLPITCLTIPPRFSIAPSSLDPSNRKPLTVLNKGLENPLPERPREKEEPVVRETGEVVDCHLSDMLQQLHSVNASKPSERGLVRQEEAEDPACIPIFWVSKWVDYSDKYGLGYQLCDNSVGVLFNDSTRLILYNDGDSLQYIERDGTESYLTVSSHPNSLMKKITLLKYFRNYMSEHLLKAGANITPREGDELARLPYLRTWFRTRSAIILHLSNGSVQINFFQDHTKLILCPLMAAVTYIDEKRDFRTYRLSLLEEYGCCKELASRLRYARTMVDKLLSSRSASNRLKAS
mIDH1 inhibitor – human IDH1 R132H inhibition. IDH1-R132H enzyme, NADPH consumption, diaphorase/resazurin fluorescence. actives 0.093% (n = 390,000). O75874. Potency, µM (titrated, usually from 76.6 µM), hits mostly inhibitors; also: nearly all actives have a fitted effect of over 65% in size
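IDH1-R132H (0.5 ug/mL) preincubated 30 min with compound, then NADPH (0.016 mM) and alpha-KG (2 mM) added; 80 min at RT, pH 7.5. Remaining NADPH coupled via diaphorase/resazurin to fluorescence (540/590 nm); concentration-response curves normalized to no-enzyme control.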
rTrxR1 inhibitor – rat TrxR1 inhibition; recombinant rTrxR1, NADPH fluorescence consumption, selenite substrate; Potency, µM (series often up to 114 µM), usual class: inhibitors; actives 1% (n = 390,000); also: nearly all actives have a fitted effect of over 65% in size
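Rat TrxR1 (90 nM in the dispensed reagent) was pre-reduced with 400 uM NADPH for 5 min at room temperature, then incubated with compound for 15 min. After 400 uM selenite was added, NADPH fluorescence (Ex 340/Em 450 nm) was followed for 8 min.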
TbPYK confirm – Trypanosoma brucei pyruvate kinase inhibition, cherry-pick confirmation. actives 67% (n = 890). Potency, µM (series often up to 76.9 µM), actives largely listed as inhibitors. shares compounds with PLK1 PBD inh. recombinant TbPYK, Kinase-Glo ATP luminescence; also: nearly all actives have a fitted effect of over 70% in size
TbPYK ADP-Glo – TbPYK inhibition, orthogonal confirmation; shares compounds with PLK1 PBD inh; recombinant TbPYK, ADP-Glo luminescence, 60 min; Potency, µM (top dose mostly 76.9 µM), most hits filed as inhibitors; actives 62% (n = 890); AID 720584; also: nearly all actives have a fitted effect of over 75% in size
Large screens that a line does not name were inactive (follow-up assays come after a bar, where shown). In the library only some 5.2% were active in any assay of this set; here they are far more common. Calls follow the shape of the dose curve; as a rule, active = well fitted curve in the direction sought with a large enough effect; inconclusive = small, poorly fitted or top-dose-only effect, or another doubt; inactive = no such curve, though single readings can be large; an effect the other way counts as inactive or inconclusive.

COCCNC(=O)Cn1ccc2cc(S(=O)(=O)N3CCCCC3)ccc21	none
CC(=O)n1cc(Nc2ccc([N+](=O)[O-])cc2)c2ccccc21	none
CN(C)c1oc(-c2ccccc2[N+](=O)[O-])nc1C#N	Sfp PPTase inh 10µM, VDR inh 31.6µM, PLK1 PBD inh 26.7µM, rTrxR1 inhibitor inconclusive | TbPYK confirm 1.78µM | TbPYK ADP-Glo 4.47µM
C[C@H](CO)N1C[C@H](C)[C@@H](CN(C)C(=O)Nc2ccc(C(F)(F)F)cc2)Oc2ccc(NC(=O)c3ccncc3)cc2C1=O	rTrxR1 inhibitor inconclusive (no result: Sfp PPTase inh)
O=C(N/N=C/c1ccc(N2CCCCC2)o1)c1ccccc1	VDR inh 22µM, PLK1 PBD inh inconclusive, rTrxR1 inhibitor 2.8µM | TbPYK confirm 32µM | TbPYK ADP-Glo 32µM
CCc1ccc(CNC(=O)CCCN2C(=O)CCn3nc(-c4cccn4C)cc32)cc1	none (no result: Sfp PPTase inh, PLK1 PBD inh)
Cc1ccc(Cn2c(SCCN3CCCCC3)nc3c2c(=O)[nH]c(=O)n3C)cc1	Sfp PPTase inh 11µM, VDR inh 89µM, PLK1 PBD inh 7.5µM | TbPYK confirm 16µM | TbPYK ADP-Glo 11µM
COc1ccc(S(=O)(=O)N2CCCCC2)cc1NC(=O)c1[nH]c(C)c(C(C)=O)c1C	none (no result: Sfp PPTase inh)
COc1ccc(N=C(NN)c2ccc3ccccc3n2)cc1	PLK1 PBD inh 12µM | TbPYK confirm 13µM | TbPYK ADP-Glo inconclusive
Oc1ccc(/C=N/N2CCCCC2)c(O)c1O	Sfp PPTase inh 7.9µM, VDR inh inconclusive, PLK1 PBD inh 11µM | TbPYK confirm 32µM | TbPYK ADP-Glo 35µM
COc1cc(/C=N/N2CCN(Cc3ccc(C)cc3)CC2)cc(OC)c1O	none | TbPYK confirm 22.4µM | TbPYK ADP-Glo 28.2µM
CN(C)CCNc1ncnc2c1ncn2[C@H]1CN(Cc2ccncc2)C[C@@H](CO)O1	none (no result: Sfp PPTase inh, VDR inh, TrxR1 substrate, mIDH1 inhibitor, rTrxR1 inhibitor)
CCOC(=O)CCc1c(C)nc(SCCCn2c(=O)[nH]c3ccccc32)c(C#N)c1C	none | TbPYK confirm 5.6µM | TbPYK ADP-Glo 14µM
COc1cc(/C=N/NC(=O)c2cc(-c3ccccc3Cl)nc3ccccc23)cc(OC)c1O	none (no result: Sfp PPTase inh)
CCN(CC)S(=O)(=O)c1ccc(C(=O)NC(=S)N(CCC#N)Cc2cccnc2)cc1	none | TbPYK confirm 12.6µM | TbPYK ADP-Glo 12.6µM
CCN(CC)CCCNC(=O)C1CCC(CNS(=O)(=O)c2c(C)cc(C)cc2C)CC1 (stereo not drawn)	TrxR1 substrate inconclusive, rTrxR1 inhibitor inconclusive
CN1CCN(S(=O)(=O)c2ccc(N3CCN(c4ccc(O)cc4)CC3)c([N+](=O)[O-])c2)CC1	rTrxR1 inhibitor inconclusive (no result: Sfp PPTase inh) | TbPYK confirm 11µM | TbPYK ADP-Glo 18µM
CS/C(=C\[N+](=O)[O-])Nc1ccc(F)cc1	rTrxR1 inhibitor inconclusive
CCOc1ccccc1-n1c(=S)sc2c(=O)n(-c3ccccc3)c(=S)[nH]c21	none | TbPYK confirm 11µM | TbPYK ADP-Glo 11µM
O=C1NC(=S)CN1c1ccccc1	Sfp PPTase inh 5.62µM, VDR inh 31.6µM, PLK1 PBD inh 26.7µM | TbPYK confirm inconclusive | TbPYK ADP-Glo inconclusive
Cc1cc(NC(=O)CSc2nnc(C)n2C)no1	none
CC(=O)SC(C[N+](=O)[O-])c1cn(C(C)=O)c2ccccc12 (stereo not drawn)	Sfp PPTase inh 10µM, VDR inh 45µM, PLK1 PBD inh 4.2µM, rTrxR1 inhibitor 18µM | TbPYK confirm inconclusive | TbPYK ADP-Glo inconclusive
COc1ccc(N(CC(=O)NCCSC(C)(C)C)S(C)(=O)=O)c(OC)c1	none | TbPYK confirm 18µM | TbPYK ADP-Glo inconclusive
CC(=O)c1cnc(N(C)C)s1	none
CCOC(=O)c1ccc2c(c1)C1C=CCC1C(C(=O)OCC)N2 (stereo not drawn)	Sfp PPTase inh 44.7µM, rTrxR1 inhibitor 39.8µM | TbPYK confirm inactive | TbPYK ADP-Glo inactive
CCOc1ccccc1NC(=O)CSc1cc(=O)n(CC)c2ccccc12	none (no result: Sfp PPTase inh, PLK1 PBD inh)
Nc1c(C(=O)Nc2ccc(Cl)cc2)sc2nc(N3CCOCC3)c3c(c12)CCCC3	PLK1 PBD inh inconclusive | TbPYK confirm inconclusive | TbPYK ADP-Glo inconclusive
Nc1ccc(-c2nc3ccccc3o2)cc1	none
CC1(C)Cc2c(c(N3CCOCC3)nc3sc(C(=O)N4CCCCC4)c(N)c23)CO1	Sfp PPTase inh 16µM, VDR inh inconclusive, PLK1 PBD inh inconclusive | TbPYK confirm 0.4µM | TbPYK ADP-Glo 2.5µM
CCOC(=O)C1(C)CCN1C(=O)c1ccc2c(c1)CCO2 (stereo not drawn)	none (no result: Sfp PPTase inh, VDR inh, TrxR1 substrate, mIDH1 inhibitor, rTrxR1 inhibitor)
CCn1c(C)nc2cc(C(=O)NNC(=O)c3ccc(C)cc3)ccc21	none (no result: Sfp PPTase inh) | TbPYK confirm inconclusive | TbPYK ADP-Glo inconclusive
O=C(Cc1ccc(Br)cc1)NC1CCCc2ccccc21 (stereo not drawn)	none
COc1ccccc1CN1CC(C(=O)NCCCc2ccc(F)cc2)CCC1=O (stereo not drawn)	none
COC(=O)c1ccc2nc(C3CCCCC3)c(Cc3ccc(C)cc3)n2c1	none (no result: Sfp PPTase inh, VDR inh, TrxR1 substrate, mIDH1 inhibitor, rTrxR1 inhibitor)
COc1ccccc1-n1c(=S)[nH]c2c(sc(=S)n2-c2ccccc2C)c1=O	VDR inh inconclusive, PLK1 PBD inh 27µM | TbPYK confirm 5µM | TbPYK ADP-Glo 14µM
C=CCn1c(CNc2ccc(C)cc2)nnc1SCC(=O)N/N=C/c1ccc(O)cc1O	none
